Compound activity as filed in PubChem BioAssay.
Sfp PPTase inh: inhibitors of Bacillus subtilis Sfp phosphopantetheinyl transferase. Q9F4F7. Biochemical Sfp PPTase activity, qHTS. Potency, µM, without a hit: largest response in the series, negative = inhibition, hits mostly inhibitors. actives 3.5% (n = 310,000);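 further: the enzyme is Sfp with the accession as filed and its product quenches rhodamine fluorescence; 0% = enzyme reaction without inhibitor and -100% = no enzyme wells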
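With Hepes-Na pH 7.6 buffer containing 10 mM MgCl2, Sfp (15 nM) modified BHQ-2-YbbR (12.5 uM) using rhodamine-CoA (5 uM). Two reads 30 minutes apart at 525/598 nm yielded each well's rate.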
JMJD2A Tudor: blocks the human JMJD2A Tudor domain; O75164; AlphaScreen JMJD2A-Tudor / H3K4me3 peptide binding; Potency, µM (highest dose often 114 µM), without a hit: at the highest dose activity change, negative = inhibition, most hits filed as inhibitors; actives 4.4% (n = 390,000); further: on the % scale 0 is the no-effect control and ±100 the full control effect; nearly all actives have a fitted effect of over 50% in size
BAZ2B inh: BAZ2B (human) inhibition; AlphaScreen BAZ2B-H3K14Ac peptide displacement; AID 504333; Potency, µM (highest dose often 114 µM), without a hit: top-dose activity change, negative = inhibition, most hits filed as inhibitors; actives 4.4% (n = 360,000); further: on the % scale 0 is the no-effect control and ±100 the full control effect; nearly all actives have a fitted effect of over 60% in size
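Inhibition is scored as reduced AlphaScreen emission. The BAZ2B/b-H3(5-23)K14Ac complex (50 nM each) in PBS pH 7.4, 0.01% Tween-20 meets compound (up to 110 uM) for 30 min at RT before bead addition.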
TDP1 block: TDP1 (human) enzyme inhibition | Q9NUW8 | recombinant TDP1, AlphaScreen DNA substrate cleavage | Potency, µM (doses to about 130 µM), inactives show at the highest dose activity change, negative = inhibition, hits mostly inhibitors | actives 0.28% (n = 350,000) | AID 485290; further: on the % scale 0 is the no-effect control and ±100 the full control effect; nearly all actives have a fitted effect of over 40% in size
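Signal: AlphaScreen proximity between streptavidin donor and anti-FITC acceptor beads on intact substrate. Reaction: Tdp1 1 nM, substrate 15 nM final, 5 min RT after 15 min compound preincubation.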
HP1b chromo inh: HP1-beta chromodomain-methylated histone interaction inhibition. AlphaScreen HP1-beta / biotin-H3K9me3 peptide binding. Potency, µM (top dose mostly 114 µM), for inactives: top-dose activity change, negative = inhibition, hits mostly inhibitors. actives 0.56% (n = 390,000); further: nearly all actives have a fitted effect of over 70% in size
Target sequence (P83916 whole entry, looked up): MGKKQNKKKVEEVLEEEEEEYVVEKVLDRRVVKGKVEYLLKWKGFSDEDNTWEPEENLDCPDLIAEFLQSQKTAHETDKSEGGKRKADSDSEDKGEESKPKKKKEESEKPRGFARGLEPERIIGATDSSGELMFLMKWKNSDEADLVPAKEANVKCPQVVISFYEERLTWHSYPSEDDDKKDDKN
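HP1-beta protein (50 nM final) preincubated 30 min at room temperature with biotinylated H3(1-18)K9me3 peptide (50 nM) in PBS pH 7.4, 0.01% Tween-20, then compound added for 30 min. AlphaScreen streptavidin donor/nickel chelate acceptor beads (10 ug/mL final), 30 min dark, luminescence read.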
G9a inh: inhibitors of human histone lysine methyltransferase G9a; Q96KQ7; G9a H3K9 monomethylation, AlphaScreen, 2 h; Potency, µM (titrated, usually from 102 µM), for inactives: top-dose activity, negative = inhibition, usual class: inhibitors; actives 8.8% (n = 350,000); further: on the % scale 0 is the no-effect control and ±100 the full control effect; nearly all actives have a fitted effect of over 75% in size
Target sequence (Q96KQ7 913-1193 limits assumed): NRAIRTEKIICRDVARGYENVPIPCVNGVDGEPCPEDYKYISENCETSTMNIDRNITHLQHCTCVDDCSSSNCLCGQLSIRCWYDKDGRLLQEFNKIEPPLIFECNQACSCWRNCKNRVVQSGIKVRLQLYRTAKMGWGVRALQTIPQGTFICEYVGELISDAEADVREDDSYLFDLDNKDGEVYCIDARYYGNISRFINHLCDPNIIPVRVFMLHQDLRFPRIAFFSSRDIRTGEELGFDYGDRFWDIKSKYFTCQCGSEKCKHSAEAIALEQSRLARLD
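G9a (20 nM) was preincubated 15 min with compound, then reacted 2 h at room temperature with 500 nM biotin-H3K9 peptide and 20 µM SAM. Monomethyl-H3K9 detected by AlphaScreen using anti-H3K9me1 antibody.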
* marks the source's active call; other numbers are inactive results; ! = a repeat was not active; [ ] = another dose, or the depositor's remark. Rows were chosen to be rich in hits. Some 12% of all compounds tested hit in one or more screens of this group. The call rests on the fitted dose curve; in most records, active means well fitted curve in the direction sought with a large enough effect; inconclusive means small, poorly fitted or top-dose-only effect, or another doubt; inactive means no such curve, though single readings can be large; an effect the other way counts as inactive or inconclusive. Potency means the concentration at half of the fitted maximal effect.

Screening Cc1csc2nc(CN3CCN(CC(=O)N(C)C)CC3)cc(=O)n12 returned Sfp PPTase inh 16%, JMJD2A Tudor 1%, BAZ2B inh 8%, TDP1 block 4%, HP1b chromo inh 41% and G9a inh 45µM*.
Screening CCOC(=O)N1CCN(S(=O)(=O)c2ccc(C(=O)NNc3nc4ccc(Cl)cc4s3)cc2)CC1 returned Sfp PPTase inh 5%, JMJD2A Tudor -25%, BAZ2B inh -6%, TDP1 block 8%, HP1b chromo inh 23% and G9a inh 79µM*.
For O=C(CCl)Nc1cccc(S(=O)(=O)N2CCCCCC2)c1 the results were Sfp PPTase inh 20%, JMJD2A Tudor -20%, BAZ2B inh -19%, TDP1 block 11%, HP1b chromo inh 28% and G9a inh 50µM*.
Screening CC1(C)CC(=O)C(C(C2=C(O)CC(C)(C)CC2=O)c2ccco2)C(=O)C1 (stereo not given) returned Sfp PPTase inh inconclusive, JMJD2A Tudor -21%[57.1 µM], BAZ2B inh -30%, TDP1 block -2%, HP1b chromo inh 27% and G9a inh 35µM*.
For CN1C2CCC1CC(NC(=O)c1cc(Cl)cc3[nH]cnc13)C2 (stereo not given) the results were Sfp PPTase inh -5%, JMJD2A Tudor 4%, BAZ2B inh -9%, HP1b chromo inh 20% and G9a inh inconclusive.
CCc1ccccc1N1CN(Cc2cccnc2)CNC1=S was read as Sfp PPTase inh -9%, JMJD2A Tudor -6%, BAZ2B inh -2%, TDP1 block 0% and HP1b chromo inh 31%.
For CCOc1ccc(Cc2onc3c2C(=O)CC(C)(C)C3)cc1OCC the results were Sfp PPTase inh -2%, JMJD2A Tudor 2%, BAZ2B inh 17%, TDP1 block -5%, HP1b chromo inh 48% and G9a inh -5%.
`N#CC1=C(Nc2ccccc2)SC=C(c2ccccc2)N=C1N1CCOCC1` gave Sfp PPTase inh -15%, JMJD2A Tudor -18%, BAZ2B inh -1%, TDP1 block 4%, HP1b chromo inh 36% and G9a inh 50µM*.
C#CCN1C(=O)S/C(=C\c2ccc(-c3ccc(Cl)c(C(=O)O)c3)o2)C1=O was read as Sfp PPTase inh -9%, JMJD2A Tudor -1%, BAZ2B inh -32%, HP1b chromo inh 32% and G9a inh 45µM*.
Screening CC(C)(C)n1nnnc1C(c1ccccc1)N1CCc2ccccc2C1 (stereo not given) returned Sfp PPTase inh 4%, JMJD2A Tudor -6%, BAZ2B inh 10%, TDP1 block 7%, HP1b chromo inh 18% and G9a inh inconclusive.
Screening O=C1Nc2ccc(Br)cc2/C1=C/c1ccc(C(=O)O)cc1 returned Sfp PPTase inh -4%, BAZ2B inh -23% and G9a inh inconclusive.
Screening Cc1ccccc1C(=O)N1CCC(C(=O)Nc2sccc2C(N)=O)CC1 returned JMJD2A Tudor -5%, BAZ2B inh 9%, TDP1 block 3%, HP1b chromo inh 37% and G9a inh 0%[12.7 µM].
O=C(CCCn1cc([N+](=O)[O-])cn1)N1CCCCC1 was read as Sfp PPTase inh 20%, JMJD2A Tudor 1%, BAZ2B inh -4%, TDP1 block -4%, HP1b chromo inh 35% and G9a inh 27%[12.7 µM].
Cc1ccc(NNC(=O)c2snnc2C)cc1Cl was read as Sfp PPTase inh -6%, JMJD2A Tudor -19%, BAZ2B inh -2% and HP1b chromo inh -19%.
For COc1ccc(C(C[N+](=O)[O-])c2c(C)[nH]n(-c3ccccc3)c2=O)cc1 (stereo not given) the results were Sfp PPTase inh 40µM*, JMJD2A Tudor 89µM*, BAZ2B inh -23%, HP1b chromo inh inconclusive and G9a inh 9%[2.33 µM].
Screening CCOC(=O)CN1c2ccccc2NC(=O)CC1C (stereo not given) returned Sfp PPTase inh 15%, JMJD2A Tudor -25%, BAZ2B inh 0%, TDP1 block 6%, HP1b chromo inh 48% and G9a inh 45µM*.
Screening COc1cnc(-c2ccccn2)nc1Oc1ccccc1Cl returned Sfp PPTase inh 8%, JMJD2A Tudor 12%, BAZ2B inh 50µM*, TDP1 block 6%, HP1b chromo inh 34% and G9a inh 8%[59 µM].
Screening O=C(c1cn(-c2ccccc2)nc1-c1cccc([N+](=O)[O-])c1)N1CCCCC1 returned Sfp PPTase inh -20%, JMJD2A Tudor -30%, BAZ2B inh inconclusive, TDP1 block 2% and HP1b chromo inh 11%.
`CN(C)C(=S)NC(=O)C(c1ccccc1)c1ccccc1` gave Sfp PPTase inh 6%, JMJD2A Tudor -1%, BAZ2B inh -23%, TDP1 block 5%, HP1b chromo inh 34% and G9a inh 79µM*.
Screening Clc1ccc(-c2nnc(C3CC3)o2)cc1 returned Sfp PPTase inh 14%, JMJD2A Tudor -12%, BAZ2B inh 3%, HP1b chromo inh 6% and G9a inh 15%[59 µM].
`COCCCn1c(=O)c2ccccc2c2ccccc2c1=O` gave Sfp PPTase inh 18%, JMJD2A Tudor 25%, BAZ2B inh -29%, TDP1 block -1%, HP1b chromo inh 46% and G9a inh 65%[59 µM].
For CCc1ccccc1NC(=O)CSc1nnc(-c2cc(OC)c(OC)c(OC)c2)o1 the results were JMJD2A Tudor -4%, BAZ2B inh 7%, TDP1 block 6%, HP1b chromo inh 38% and G9a inh -6%[59 µM].
Screening CC1(C)Cc2c(C#N)c(N)sc(=S)c2CO1 returned Sfp PPTase inh 45µM*, JMJD2A Tudor inconclusive, BAZ2B inh inconclusive, TDP1 block 6%, HP1b chromo inh -1% and G9a inh 7.9µM*.
Screening CCc1nc2nc(C)c(NS(=O)(=O)c3ccc(Br)s3)c(=O)n2[nH]1 returned Sfp PPTase inh 20%, JMJD2A Tudor inconclusive, BAZ2B inh 11%, TDP1 block 12%, HP1b chromo inh 78% and G9a inh 50µM*.
